# Compound activity deposited in PubChem by National Center for Advancing Translational Sciences (NCATS).
# An excerpt weighted towards active compounds, which were near 10% of everything screened.
# HEK cytotox = cytotoxic compounds in HEK 293 cells; HEK 293 viability, ATP luminescence (CellTiter-Glo), 48-72 h; Potency, µM (doses to about 115 µM), without a hit: at the top dose activity change, negative = cytotoxicity, hits mostly inhibitors; 6.6% of 94,000 active; AID 1345083; further: on the % scale 0 is the no-effect control and ±100 the full control effect; nearly all actives have a fitted effect of over 60% in size
#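 Cytotoxicity was scored by loss of ATP-coupled luminescence (CellTiter-Glo) in HEK 293 cells. Compound treatment ran 48 or 72 hr at 37 degree Celsius, 5% CO2, 95% humidity.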
# NPR1 antag = antagonists of human natriuretic peptide receptor Npr1; P16066; HEK293 hNpr1 GloSensor cGMP, ANP-stimulated luminescence; Potency, µM (titrated, usually from 46.3 µM), for the others: at the top dose activity change, negative = inhibition, usual class: inhibitors; 1.6% of 76,000 active; calls by dose curve; further: on the % scale 0 is the no-effect control and ±100 the full control effect; nearly all actives have a fitted effect of over 60% in size
# Target sequence (P16066 whole entry, looked up): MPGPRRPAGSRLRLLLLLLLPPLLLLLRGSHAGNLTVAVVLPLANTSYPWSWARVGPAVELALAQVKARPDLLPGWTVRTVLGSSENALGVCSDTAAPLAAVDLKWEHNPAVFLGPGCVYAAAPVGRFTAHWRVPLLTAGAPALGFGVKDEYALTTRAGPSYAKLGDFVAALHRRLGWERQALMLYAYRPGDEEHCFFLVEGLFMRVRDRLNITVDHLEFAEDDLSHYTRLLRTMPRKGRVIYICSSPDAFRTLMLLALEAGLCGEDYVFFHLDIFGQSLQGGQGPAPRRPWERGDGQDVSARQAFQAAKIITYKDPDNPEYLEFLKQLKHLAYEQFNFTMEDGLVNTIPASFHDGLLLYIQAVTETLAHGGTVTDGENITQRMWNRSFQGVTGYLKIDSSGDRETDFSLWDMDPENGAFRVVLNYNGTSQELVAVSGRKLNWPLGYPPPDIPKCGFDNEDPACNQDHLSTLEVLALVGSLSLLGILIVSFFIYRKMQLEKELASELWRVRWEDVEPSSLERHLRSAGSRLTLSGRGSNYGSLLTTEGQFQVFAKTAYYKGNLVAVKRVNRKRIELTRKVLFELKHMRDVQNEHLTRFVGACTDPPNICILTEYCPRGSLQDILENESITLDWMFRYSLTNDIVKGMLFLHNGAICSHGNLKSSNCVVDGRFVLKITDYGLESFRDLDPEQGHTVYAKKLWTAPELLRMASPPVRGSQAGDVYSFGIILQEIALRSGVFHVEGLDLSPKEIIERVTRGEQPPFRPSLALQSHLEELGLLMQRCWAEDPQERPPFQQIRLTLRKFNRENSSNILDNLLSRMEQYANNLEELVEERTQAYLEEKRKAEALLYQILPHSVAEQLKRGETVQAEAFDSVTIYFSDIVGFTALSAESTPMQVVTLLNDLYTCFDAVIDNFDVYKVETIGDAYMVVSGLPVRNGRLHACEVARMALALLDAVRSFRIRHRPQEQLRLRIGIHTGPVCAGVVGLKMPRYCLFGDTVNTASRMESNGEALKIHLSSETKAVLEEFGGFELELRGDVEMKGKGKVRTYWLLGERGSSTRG
#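 Compound pre-incubated 30 min at room temperature on GloSensor-loaded HEK293 cells stably carrying hNpr1 and the pGS-40F cGMP biosensor. Stimulation uses hNppA at 0.1 nM final; luminescence is taken at baseline and 20 min post-agonist.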
# GPT2 inh = GPT2 alanine aminotransferase inhibition | Recombinant GPT2, coupled pyruvate oxidase/HRP Amplex Red fluorescence | Potency, µM (top dose mostly 57.7 µM), for the others: at the top dose activity change, negative = inhibition, most hits filed as inhibitors | 0.25% of 100,000 active; further: on the % scale 0 is the no-effect control and ±100 the full control effect; nearly all actives have a fitted effect of over 60% in size
#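 Fluorescence of coupled pyruvate oxidase/HRP/Amplex Red system (50uM Amplex, 30 min, dark) reports pyruvate formed by GPT2. Enzyme reaction: 10ng/uL GPT2, 2mM L-alanine, 250uM a-KG, 30 min room temperature, pH 7.5; 50uM AOA control.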
# 3T3 cytotox = cytotoxic compounds in NIH 3T3 cells | NIH 3T3 viability, CellTiter-Glo ATP luminescence, 48-72 h | Potency, µM (series often up to 96.7 µM), inactives show at the top dose activity change, negative = cytotoxicity, hits mostly inhibitors | 4.3% of 94,000 active; further: on the % scale 0 is the no-effect control and ±100 the full control effect; nearly all actives have a fitted effect of over 55% in size
#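 Mouse fibroblast NIH 3T3 cells, 400 per well, received compound via pintool and were incubated for 48 or 72 hr prior to CellTiter-Glo ATP luminescence measurement.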
# FLuc inh = Photinus pyralis luciferase inhibition; 2.5% of 76,000 active; Potency, µM (doses to about 115 µM), actives largely listed as inhibitors; purified P. pyralis luciferase, luminescence, biochemical; AID 1347043; further: on the % scale 0 is the no-effect control and ±100 the full control effect; nearly all actives have a fitted effect of over 65% in size
#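 FLuc 10nM, D-luciferin 10uM, ATP 10uM, Mg acetate 10mM, Tris acetate pH 7.5, Tween/BSA; cpd qHTS; enzyme added last; CCD luminescence.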
# NPR1 antag cnf = confirmation of human Npr1 natriuretic peptide receptor antagonists | AID 1347044 | 76% of 1,400 active | shares compounds with NPR1 antag | HEK293 hNpr1 cGMP GloSensor luminescence, ANP-stimulated | Potency, µM (series often up to 57.6 µM), for inactives: at the top dose activity change, negative = inhibition, most hits filed as inhibitors; calls by dose curve; further: nearly all actives have a fitted effect of over 70% in size
# NPR2 antag = hNpr2 antagonism, selectivity versus Npr1 | AID 1347046 | 67% of 1,400 active | Potency, µM (series often up to 57.6 µM), inactives show at the highest dose activity change, negative = inhibition, hits mostly inhibitors | shares compounds with NPR1 antag | HEK293 hNpr2 GloSensor cGMP luminescence, CNP-stimulated; calls by dose curve; further: nearly all actives have a fitted effect of over 70% in size
# FLuc inh counter = FLuc enzyme inhibition, Npr1 counter-screen. 0.7% of 1,400 active. purified FLuc enzyme, luminescence, Km substrate. AID 1347047. shares compounds with NPR1 antag. Potency, µM (series often up to 57.6 µM), inactives show at the highest dose activity change, negative = inhibition, hits mostly inhibitors; further: 0% is about no effect
# GloSensor ctrl = reduces cGMP signal in GloSensor control cells; Potency, µM (titrated, usually from 57.6 µM), inactives show top-dose activity change, negative = inhibition, most hits filed as inhibitors; 69% of 1,400 active; AID 1347051; HEK293 GloSensor cGMP, SNP-stimulated, luminescence; shares compounds with NPR1 antag; calls by dose curve; further: on the % scale 0 is the no-effect control and ±100 the full control effect; nearly all actives have a fitted effect of over 70% in size
# An asterisk follows results filed as active; i = inactive; ? = inconclusive; . = no result given; [ ] = dose if it differs, or a comment. Unless noted, the call rests on the fitted dose curve; in most records, active means well fitted curve in the direction sought with a large enough effect; inconclusive means small, poorly fitted or top-dose-only effect, or another doubt; inactive means no such curve, though single readings can be large; an effect the other way counts as inactive or inconclusive. Potency means the concentration at half of the fitted maximal effect.
SMILES,HEK cytotox,NPR1 antag,GPT2 inh,3T3 cytotox,FLuc inh,NPR1 antag cnf,NPR2 antag,FLuc inh counter,GloSensor ctrl
O=C(Nc1nccs1)[C@@H]1C[C@@H](c2ccc(F)cc2)N(CCOc2ccccc2)C1,?,?,?,?,i,35µM*,?,4%[86.2 µM],?
COc1ccc(CCC(=O)N2CCC3(CC2)CC(OC)CCO3)cc1 (centres undefined),5%,7%,-28%,-20%,i,.,.,.,.
COc1ccc(NC(=O)Cn2c(N(C)Cc3ccccc3)nc(C)cc2=O)cc1OC,?,4.5µM*,i,?,i,6.9µM*,11µM*,2%,7.7µM*
O=C(COc1ccc(Cl)cc1)N1CCC(Cc2nc(-c3ccccc3)no2)CC1,40µM*,14µM*,i,?,i,12µM*,14µM*,-2%,12µM*
COc1cccc(-c2ccnc(-c3nnc(C)n3CCN3CCOCC3)c2)c1,?,-1%[70.6 µM],?,-19%[138 µM],i,.,.,.,.
COCC1CN(C(=O)CN2CCCC2=O)CC12CCNCC2 (centres undefined),-5%,-3%,?,-15%,i,.,.,.,.
N#Cc1cccc(NC(=O)N[C@H]2CO[C@H]3[C@@H]2OC[C@@H]3Nc2nccc(-c3cccc(F)c3)n2)c1,?,-18%,-2%,?,i,.,.,.,.
COC(=O)c1ccc2c(c1)nc1n2[C@@H](CNCc2ccc3c(c2)OCO3)COC1,?,?,-17%[88.5 µM],?,i,.,.,.,.
CCc1cc(=O)n(CC(=O)Nc2ccc(F)c(Cl)c2)c(N2CCOCC2)n1,?,-3%,i,-25%,i,.,.,.,.
COc1cccc(CN2CCOC3(CCN(Cc4ccc(C#N)cc4)CC3)C2=O)c1,?,?,1%[88.5 µM],?,i,35µM*,40µM*,2%[86.2 µM],35µM*
COc1ccc(-c2ccnc(N[C@H]3CO[C@H]4[C@@H]3OC[C@H]4OC(=O)Nc3ccc(C(C)=O)cc3)n2)cc1,?,10µM*,-1%,-32%,i,11µM*,15µM*,1%,9.7µM*
O=C(N[C@H]1CO[C@H]2[C@@H]1OC[C@@H]2n1nnnc1Oc1ccccc1)C1CC1,-23%[172 µM],-10%[70.6 µM],1%[88.5 µM],-21%[138 µM],i,.,.,.,.
CN1C[C@H](C(=O)NCc2ccncc2)C[C@H]1c1cccc(C(F)(F)F)c1,?,-14%[70.6 µM],0%[88.5 µM],-27%[138 µM],i,.,.,.,.
COc1ccc(C(=O)NC2CCN(c3cc(-c4ccccc4)[nH]n3)C2)cc1F (centres undefined),?,5%,?,?,i,.,.,.,.
Cc1nn2c(c1-c1ccccc1Oc1ccccc1)N(C(=O)Cc1ccc(O)cc1)CCC2,89µM*,20µM*,4%[88.5 µM],79µM*,i,35µM*,28µM*,1%[86.2 µM],?
CN(Cc1cnccn1)c1ccc(-c2nc(CCCc3ccccc3)no2)cn1,-22%,-20%,-7%,-29%,?,.,.,.,.
CS(=O)(=O)N1CCC(C2CCN(Cc3ccc[nH]3)C2)CC1 (centres undefined),-7%,3%,i,-8%,i,.,.,.,.
COc1ccc(-c2cc(N3CCC(NC(=O)c4ccc(C)cc4)C3)n[nH]2)cc1 (centres undefined),?,-2%,?,?,i,.,.,.,.
